Data on 40 compounds can be found in PubChem BioAssay AID2110 (National Center for Advancing Translational Sciences (NCATS), 2009).

SMILES strings stand for the structures. Several values for one entry are separate records, joined by “and”; a condition that tells them apart may be missing. Equal entries are not always repeated. Inconclusive results are not listed. Unmarked numbers belong to inactive results. Activity calls are given as the source filed them. Calls follow the shape of the dose curve; as a rule, active = well fitted curve in either direction with a large enough effect; inconclusive = small, poorly fitted or top-dose-only effect; inactive = no such curve, though single readings can be large or run the other way.

The assay concerns the target Lysosomal alpha-glucosidase (Homo sapiens) (UniProt P10253). The assay can be described thus: Confirmation of Inhibitors and Activators of Purified Human alpha-Glucosidase Using an Alternate Red Fluorescent Susbtrate. Conditions: purified enzyme, red fluorogenic substrate; series mostly up to 63.4 µM; activity change, negative = inhibition: at the top concentration. An excerpt:
NIH Chemical Genomics Center [NCGC]
NIH Molecular Libraries Probe Production centers Network [MLPCN]
Assay Submitter (PI): Wei Zheng
Alpha-glucosidase is responsible for hydrolysis of terminal, non-reducing 1,4-linked alpha-D-glucose residues with release of alpha-D-glucose. It is a lysosomal hydrolase that is required for the degradation of a small percentage (1-3%) of cellular glycogen in human. Deficiency of this enzyme results in glycogen-storage disease type II (GSDII), also referred to as Pompe disease, an autosomal recessive disorder. Structurally normal glycogen is accumulated in lysosomes and cytoplasm in affected patients, primarily in muscle tissues. Excessive glycogen storage within lysosomes may interrupt normal functioning of other organelles and leads to cellular injury. In turn, this leads to enlargement and dysfunction of the entire organ involved (eg, cardiomyopathy and muscle weakness).
It has reported that the improper folding and trafficking of alpha-glucosidase resultinged from the genetic mutations may account for a significant number of Pomrope patients. […] We optimized this alpha-glucosidase assay in 1536-well plate format for identifying the novel small molecule inhibitors with the structures other than the sugar analogs in order to develop the new pharmacological chaperones. This assay attempted to confirm hits from the primary screening using an alternate fluor than the primary screen used.
NCGC Assay Protocol Summary:
This is a fluorogenic enzyme assay with resorufin-alpha-D-pyranoside as the substrate and recombinant human alpha-glucosidase as the enzyme preparation. Upon the hydrolysis of this fluorogenic substrate, the resulting product, resorufin, can be excited at 573 nm and emits at 610 nm which can be detected by a standard fluorescence plate reader. Data were normalized to the controls for basal activity (without enzyme) and 100% activity (with enzyme). The AC50 values were determined from concentration-response data modeled with the standard Hill equation.
Assay buffer: 50 mM citric acid (titrated with potassium phosphate to pH 5.0), 0.005% Tween-20, pH 5.0. (pH 5.0 is an optimal condition for this enzyme assay)
1536-well assay protocol for the human alpha-glucosidase:
(1) Add 2 ul/well of enzyme (4 nM final)
(2) Add 23 nL compounds in DMSO solution. The final titration was 0.7 nM to 77 uM.
(3) Add 1 ul of substrate (400 uM final)
(4) Incubate at room temperature for 20 min.
(5) Add 2 ul stop solution (1M NaOH and 1M Glycine mixture, pH 10)
(6) Detect the assay plate in a ViewLux plate reader (PerkinElmer) with Ex=365 nm and Em=440nm.
Keywords: Alpha-glucosidase, Pompe Disease, pharmacological chaperone, chaperone therapy, high throughput screening, alpha-glucosidase inhibitor, MLSMR, MLSCN, NIH Roadmap, qHTS and NCGC
Take `O=Cc1ccc(N2CCN(S(=O)(=O)c3ccc4c(c3)CC(=O)N4)CC2)cc1`: the Potency was 4.11 µM [inhibitor] (active).
Turning to `CCCN1CNc2c(c(=O)[nH]c(=S)n2CCc2cc(OC)ccc2OC)C1`, the Potency is 6.31 µM (active).
As for `COc1cc(NS(C)(=O)=O)ccc1Nc1c2ccccc2nc2ccccc12`, the “activity change, negative = inhibition” value was 14.2%.
`CCCN1CNc2c(c(=O)[nH]c(=S)n2CCc2cc(Cl)ccc2Cl)C1`: the Potency is 0.794 µM (active).
Regarding `CC(=O)c1ccc(N2CCN(S(=O)(=O)c3ccc4[nH]c(=O)oc4c3)CC2)cc1`, the “activity change, negative = inhibition” value was -5.47%.
In the case of `CCCN1CNc2c(c(=O)[nH]c(=S)n2CCc2ccc(OC)cc2)C1`, the Potency was 6.31 µM (active).
The same measure, in the same setting: under `CCCN1CNc2c(c(=O)[nH]c(=S)n2CCc2cc(C)ccc2C)C1` stands 3.16 µM (active); under `CCCN1CNc2c(c(=O)[nH]c(=S)n2CCc2ccc(C)c(C)c2)C1`, 1.12 µM (active).
With `CC(=O)c1ccc(N2CCN(S(=O)(=O)c3cc4c(cc3Cl)NC(=O)C4)CC2)cc1`, the Potency is 1.63 µM [inhibitor] (active) and 5.17 µM [inhibitor] (active).
Same read-out and setting: for `N#Cc1ccc(N2CCN(S(=O)(=O)c3ccc4c(c3)CC(=O)N4)CC2)cc1` the value was 3.26 µM [inhibitor] (active); for `CCCN1CNc2c(c(=O)[nH]c(=O)n2CCc2ccc(OC)c(OC)c2)C1`, 14.1 µM (active).
Regarding `COc1ccc(C#Cc2cnc(Cl)c3cncnc23)cc1OC`, the “activity change, negative = inhibition” value was 1.22%.
On the same count and under the same terms, for `O=c1[nH]cc(C#Cc2ccccc2)c2ncncc12` the value was -9.19%.
With `CCCN1CNc2c(c(=O)[nH]c(=S)n2CCc2cccc(C)c2)C1`, the Potency was 7.08 µM (active).
With `COc1ccc(CCc2c[nH]c(=O)c3cncnc23)cc1OC`, the “activity change, negative = inhibition” value is 2.32%.
Regarding `OC[C@H]1NC[C@@H](O)[C@@H]1O`, the “activity change, negative = inhibition” value is -83.5%.
The same measure, in the same setting: for `CC(=O)Nc1ccc(S(=O)(=O)N2CCN(c3ccc(C(C)=O)cc3)CC2)cc1` the value was -7.47%; for `CC(=O)c1ccc(N2CCN(S(=O)(=O)c3ccc4c(c3)CCCC(=O)N4)CC2)cc1`, -0.651%; for `OCCNc1nc(-c2cccs2)nc2ccccc12`, 0.869%.
Same read-out and setting: for `CC(=O)c1ccc(N2CCN(S(=O)(=O)c3ccc4c(c3)n(C)c(=O)n4C)CC2)cc1` the value was -9.43%.
As to `CCCN1CNc2c(c(=O)[nH]c(=S)n2Cc2ccc(OC)c(OC)c2)C1`, the Potency was 2.82 µM (active).
Same read-out and setting: for `COc1ccc(CCn2c3c(c(=O)[nH]c2=S)CN(Cc2ccccc2)CN3)cc1OC` the value was 1.78 µM (active).
Still for that read-out and setting: for `CCCN1CNc2c(c(=O)[nH]c(=S)n2CCc2cccc(Cl)c2Cl)C1` the value was 0.158 µM (active); for `CCCN1CNc2c(c(=O)[nH]c(=S)n2CCc2cc(C)cc(C)c2)C1`, 3.16 µM (active); for `O=C1Cc2cc(S(=O)(=O)N3CCN(c4cccc(C(F)(F)F)c4)CC3)ccc2N1`, 14.9 µM [inhibitor] (active).
Still for that read-out and setting: for `CCCN1CNc2c(c(=O)[nH]c(=S)n2CCc2cccc(OC)c2OC)C1` the value was 10 µM (active).
Consider `CC(=O)c1ccc(N2CCN(S(=O)(=O)c3ccc4c(c3)C(=O)OC4)CC2)cc1`, for which the “activity change, negative = inhibition” value is 0.0821%.
`CC(=O)c1ccc(N2CCN(S(=O)(=O)c3ccc4c(c3)C(Cl)(Cl)C(=O)N4)CC2)cc1`: the Potency is 41.1 µM [inhibitor] (active).
Take `COc1ccc(CCn2c(=S)[nH]c(=O)c3c(C)cc(C)nc32)cc1OC`: the “activity change, negative = inhibition” value is 7.14%.
In the case of `CCCN1CNc2c(c(=O)[nH]c(=S)n2CCc2cc(OC)cc(OC)c2)C1`, the Potency was 0.708 µM (active).
As to `CCCN1CNc2c(c(=O)[nH]c(=S)n2CCc2ccccc2OC)C1`, the Potency was 11.2 µM (active).
For `CC(=O)c1ccc(N2CCN(S(=O)(=O)c3ccc4c(c3)OCC(=O)N4)CC2)cc1`, the “activity change, negative = inhibition” value was -13.8%.
`CC(=O)c1ccc(N2CCN(C(=O)c3ccc4c(c3)CC(=O)N4)CC2)cc1`: the “activity change, negative = inhibition” value was -10.5%.
For the compound `CCCN1CNc2c(c(=O)[nH]c(=S)n2CCc2ccc(Cl)cc2)C1`, the Potency is 11.2 µM (active).
Regarding `COc1ccc(CCn2c3c(c(=O)[nH]c2=S)CN(c2ccccc2)CN3)cc1OC`, the Potency was 7.94 µM (active).
Same read-out and setting: under `CCCN1CNc2c(c(=O)[nH]c(=S)n2CCc2ccsc2)C1` stands 25.1 µM (active).
The same measure, in the same setting: for `CCCN1CNc2c(c(=O)[nH]c(=S)n2CCc2cccc(C)c2C)C1` the value was 1.12 µM (active).
The same measure, in the same setting: under `CCCN1CNc2c(c(=O)[nH]c(=S)n2CCc2c(OC)cccc2OC)C1` stands 14.1 µM (active).
Turning to `c1csc(-c2nc(NCC3CCCO3)c3ccccc3n2)c1` (stereo not given), the “activity change, negative = inhibition” value was -0.393% [at 32.7 µM].
For the compound `CCCN1CNc2c(c(=O)[nH]c(=S)n2CCc2ccc(Cl)c(Cl)c2)C1`, the Potency was 2.24 µM (active).
